Experimental data reported in PubChem BioAssay (Tox21).
Results filed as inconclusive are left out. Activity calls are given as the source filed them. Unless noted, the call rests on the fitted dose curve.

Legend:
[1] = Nuclear factor erythroid 2-related factor 2/antioxidant responsive element (Nrf2/ARE) small molecule agonists: qHTS cell viability counter screen in human keratinocytes (AID 1919968; active means well fitted curve in the direction sought with a large enough effect in the repeat runs; an effect the other way counts as inactive or inconclusive; further: nearly all actives have a fitted effect of over 55% in size)
Procedure, shortened: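 In human HaCaT keratinocytes stably expressing an ARE-driven luciferase, compound exposure lasted 23 h at 37 C under 5% CO2. Viable cells are quantified with a protease-based fluorogenic reagent (CellTiter-Fluor) read 1 h after addition.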

[2] = Nuclear factor erythroid 2-related factor 2/antioxidant responsive element (Nrf2/ARE) small molecule agonists: luciferase reporter gene qHTS assay in human keratinocytes (AID 1919969); further: nearly all actives have a fitted effect of over 35% in size
[3] = target: Gonadotropin-releasing hormone receptor (Homo sapiens) (UniProt P30968); test: Human gonadotropin-releasing hormone receptor (GnRHR) small molecule agonists, calcium flux assay in GnRHR-HEK293 cells (AID 1920063); further: nearly all actives have a fitted effect of over 35% in size
Sequence of Gonadotropin-releasing hormone receptor (Homo sapiens) (P30968 whole entry, looked up): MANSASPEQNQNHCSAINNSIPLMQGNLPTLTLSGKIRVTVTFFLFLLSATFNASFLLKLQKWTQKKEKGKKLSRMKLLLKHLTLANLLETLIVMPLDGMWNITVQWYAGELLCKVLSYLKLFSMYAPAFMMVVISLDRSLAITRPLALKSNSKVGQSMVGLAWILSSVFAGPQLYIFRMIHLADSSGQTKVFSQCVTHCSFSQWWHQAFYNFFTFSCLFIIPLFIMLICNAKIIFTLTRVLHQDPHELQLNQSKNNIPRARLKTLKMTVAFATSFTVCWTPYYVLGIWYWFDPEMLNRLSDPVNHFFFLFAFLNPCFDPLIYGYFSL
Procedure, shortened: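 Intracellular calcium rise is the read-out: engineered human GnRHR HEK293 cells, dye-loaded, are exposed to DMSO-dissolved compounds and fluorescence at Ex/Em 480/540 is tracked for 3 min.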

[4] = target: KiSS-1 receptor (Homo sapiens) (UniProt Q969F8); test: Human kisspeptin (KISS1R) small molecule agonists, calcium flux assay in KISS1R-HEK293 cells (AID 1920064; active means well fitted curve in the direction sought with a large enough effect in the repeat runs; an effect the other way counts as inactive or inconclusive)
Sequence of KiSS-1 receptor (Homo sapiens) (Q969F8 whole entry, looked up): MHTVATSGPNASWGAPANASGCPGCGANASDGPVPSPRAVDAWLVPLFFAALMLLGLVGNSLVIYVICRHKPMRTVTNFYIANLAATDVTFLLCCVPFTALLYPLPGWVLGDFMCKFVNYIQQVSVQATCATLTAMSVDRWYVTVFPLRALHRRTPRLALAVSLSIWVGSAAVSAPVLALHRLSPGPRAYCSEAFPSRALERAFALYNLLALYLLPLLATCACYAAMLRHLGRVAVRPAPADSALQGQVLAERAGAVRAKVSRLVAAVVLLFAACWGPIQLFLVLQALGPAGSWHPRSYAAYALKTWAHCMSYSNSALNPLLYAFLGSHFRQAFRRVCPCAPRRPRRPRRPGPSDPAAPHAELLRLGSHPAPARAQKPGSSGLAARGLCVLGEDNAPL
Procedure, shortened: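 Concentration-response testing used 15 concentrations in triplicate on human KISS1R-expressing HEK293 cells. Calcium-dependent fluorescence (Ex/Em 480/540) was followed kinetically for 3 min after compound transfer.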

[5] = G protein-coupled receptor (GPCR) small molecule agonists, calcium flux assay: HEK293 wild type cell line counter screen (AID 1920065)
Procedure, shortened: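 Fluorescence intensity signals activation. After overnight (18 h) culture and a 1 h calcium dye load at 37 C, compounds are added by pin tool and the plate read at 480/540 nm for 3 min in 1 s steps.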

[6] = p53 small molecule agonists, cell-based qHTS assay with human liver microsomes: qHTS cell viability counter screen (AID 1963579); further: nearly all actives have a fitted effect of over 45% in size
Procedure, shortened: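 After the 460/530 nm beta-lactamase read, CellTiter-Glo was added to the same wells and luminescence measured after 30 min at room temperature, giving viability of p53RE-bla cells treated 16 h with compounds plus microsomes and NADPH.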

[7] = p53 small molecule agonists, cell-based qHTS assay with rat liver microsomes: qHTS cell viability counter screen (AID 1963580); further: nearly all actives have a fitted effect of over 45% in size
Procedure, shortened: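 Cytotoxicity counter screen: intracellular ATP measured by CellTiter-Glo luminescence in the same wells as the beta-lactamase reporter read, on HCT-116 p53RE-bla cells exposed 16 h at 37 C to compounds with rat liver microsomes and NADPH, each 0.5 mg/mL final.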

[8] = p53 small molecule agonists, cell-based qHTS assay: qHTS cell viability counter screen (AID 1963581); further: nearly all actives have a fitted effect of over 45% in size
Procedure, shortened: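 Luminescence from CellTiter-Glo, reflecting ATP content, serves as the cytotoxicity measure; it is taken after the 2 h reporter substrate step in HCT-116 p53RE-bla cells dosed for 16 h at 37 C.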

[9] = target: 5-hydroxytryptamine receptor 2A (Homo sapiens) (UniProt P28223); test: 5-hydroxytryptamine receptor 2A (HTR2A) small molecule antagonists, cell-based qHTS assay (AID 1963586); further: nearly all actives have a fitted effect of over 45% in size
Sequence of 5-hydroxytryptamine receptor 2A (Homo sapiens) (P28223 whole entry, looked up): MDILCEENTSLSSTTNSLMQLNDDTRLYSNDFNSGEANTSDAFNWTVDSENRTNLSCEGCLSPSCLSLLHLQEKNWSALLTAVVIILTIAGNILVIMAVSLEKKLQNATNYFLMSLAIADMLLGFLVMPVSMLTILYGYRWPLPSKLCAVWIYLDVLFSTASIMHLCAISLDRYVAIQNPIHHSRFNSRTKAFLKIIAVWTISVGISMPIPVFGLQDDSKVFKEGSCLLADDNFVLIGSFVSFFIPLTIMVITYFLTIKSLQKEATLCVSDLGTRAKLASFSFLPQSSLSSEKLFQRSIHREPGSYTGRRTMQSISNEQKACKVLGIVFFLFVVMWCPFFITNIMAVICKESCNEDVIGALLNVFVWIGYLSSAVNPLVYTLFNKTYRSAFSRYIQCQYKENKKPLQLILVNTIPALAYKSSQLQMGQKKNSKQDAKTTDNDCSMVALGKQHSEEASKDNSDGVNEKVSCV
Procedure, shortened: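 CHO cells stably expressing human HTR2A were plated for 18 h at 37 C, then loaded with calcium dye for 1 h. Compounds were preincubated 5 min at room temperature before DOI (4 nM solution) was added. Kinetic fluorescence was read for 3 min.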

[10] = target: 5-hydroxytryptamine receptor 2A (Homo sapiens) (UniProt P28223); test: 5-hydroxytryptamine receptor 2A (HTR2A) small molecule agonists, cell-based qHTS assay (AID 1963587); further: nearly all actives have a fitted effect of over 30% in size
Procedure, shortened: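 CHO cells stably expressing human HTR2A, plated 18 h, loaded with calcium dye 1 h at 37 C. Agonist mode: compounds added and intracellular calcium fluorescence recorded kinetically for 2 min at 1 sec intervals.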

[11] = target: Muscarinic acetylcholine receptor M1 (Homo sapiens) (UniProt P11229); test: Cholinergic receptor muscarinic 1 (CHRM1) small molecule antagonists, cell-based qHTS assay (AID 1963588); further: nearly all actives have a fitted effect of over 40% in size
Sequence of Muscarinic acetylcholine receptor M1 (Homo sapiens) (P11229 whole entry, looked up): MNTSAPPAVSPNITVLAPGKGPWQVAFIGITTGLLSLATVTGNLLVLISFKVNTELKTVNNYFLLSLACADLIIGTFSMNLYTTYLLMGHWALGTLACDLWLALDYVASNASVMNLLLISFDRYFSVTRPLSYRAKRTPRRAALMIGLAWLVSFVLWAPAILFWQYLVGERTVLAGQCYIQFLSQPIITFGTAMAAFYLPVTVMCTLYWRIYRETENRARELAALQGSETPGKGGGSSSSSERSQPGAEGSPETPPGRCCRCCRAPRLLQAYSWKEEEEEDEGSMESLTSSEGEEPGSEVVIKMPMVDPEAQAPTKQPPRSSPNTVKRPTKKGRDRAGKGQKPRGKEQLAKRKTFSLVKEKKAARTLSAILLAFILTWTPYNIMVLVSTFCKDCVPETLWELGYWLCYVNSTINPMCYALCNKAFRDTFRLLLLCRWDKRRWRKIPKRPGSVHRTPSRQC
Procedure, shortened: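 Compounds were tested at 15 concentrations in three independent runs. Dye-loaded CHRM1-CHO cells were exposed 5 min at room temperature before stimulation by acetylcholine added at 50nM. Intracellular calcium was read kinetically on FDSS for 3 min.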

[12] = target: Muscarinic acetylcholine receptor M1 (Homo sapiens) (UniProt P11229); test: Cholinergic receptor muscarinic 1 (CHRM1) small molecule agonists, cell-based qHTS assay (AID 1963589); further: nearly all actives have a fitted effect of over 35% in size
Procedure, shortened: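 Fluorescent calcium dye reports M1 activation in stably transfected CHO cells. Compounds, 15 concentrations, added after 1 h dye loading at 37 C; kinetic reading at 1 sec intervals.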

[13] = cAMP Responsive Elements (CRE) small molecule agonists, cell-based qHTS assay (AID 1963590)
Procedure, shortened: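 Compound exposure lasted 3 h at 37 C/5% CO2 in CRE-bla HEK 293T cells grown in assay medium with 10% dialyzed FBS and 25 mM HEPES. Reporter signal came from LiveBLAzer B/G FRET substrate, 2 h, room temperature.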

[14] = cAMP Responsive Elements (CRE) small molecule antagonists, cell-based qHTS assay (AID 1963591; active means well fitted inhibition curve with a large enough effect in the signal ratio in the repeat runs, not every such curve was filed as active; the % refers to the signal ratio)
Procedure, shortened: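 Stimulation used NKH477 at a final 0.25 uM for 3 h in compound-treated CRE-bla HEK293T cells, seeded 18 h beforehand. Reporter activity was measured with LiveBLAzer B/G FRET substrate after 2 h at room temperature.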

[15] = target: Beta-2 adrenergic receptor (Homo sapiens) (UniProt P07550); test: Adrenergic beta2 receptor (ADRB2) small molecule antagonists, cell-based qHTS assay (AID 1963592); further: series mostly up to about 92 µM; nearly all actives have a fitted effect of over 50% in size
Sequence of Beta-2 adrenergic receptor (Homo sapiens) (P07550 whole entry, looked up): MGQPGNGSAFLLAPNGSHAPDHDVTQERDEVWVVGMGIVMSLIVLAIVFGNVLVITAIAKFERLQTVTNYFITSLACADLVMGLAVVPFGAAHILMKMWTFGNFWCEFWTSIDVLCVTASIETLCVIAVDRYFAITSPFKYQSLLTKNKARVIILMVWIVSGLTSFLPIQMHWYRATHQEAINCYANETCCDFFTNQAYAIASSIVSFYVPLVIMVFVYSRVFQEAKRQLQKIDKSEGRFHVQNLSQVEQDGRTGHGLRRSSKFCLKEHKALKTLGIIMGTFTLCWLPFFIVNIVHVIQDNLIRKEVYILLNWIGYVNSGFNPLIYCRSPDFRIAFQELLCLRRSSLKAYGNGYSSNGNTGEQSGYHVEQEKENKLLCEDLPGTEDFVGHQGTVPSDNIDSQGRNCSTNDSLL
Procedure, shortened: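 Assay format: CHO-ADRB2 cells, 18-20hr seeding at 37C/5% CO2, then compound plus 1nM isoproterenol agonist mix for 0.5hr RT. Homogeneous time-resolved fluorescence cAMP detection after 1hr, expressed as 665/615 nm ratio.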

[16] = target: D(2) dopamine receptor (Homo sapiens) (UniProt P14416); test: Dopamine D2 receptor (DRD2) small molecule agonists, cell-based qHTS assay (AID 1963594); further: nearly all actives have a fitted effect of over 35% in size
Sequence of D(2) dopamine receptor (Homo sapiens) (P14416 whole entry, looked up): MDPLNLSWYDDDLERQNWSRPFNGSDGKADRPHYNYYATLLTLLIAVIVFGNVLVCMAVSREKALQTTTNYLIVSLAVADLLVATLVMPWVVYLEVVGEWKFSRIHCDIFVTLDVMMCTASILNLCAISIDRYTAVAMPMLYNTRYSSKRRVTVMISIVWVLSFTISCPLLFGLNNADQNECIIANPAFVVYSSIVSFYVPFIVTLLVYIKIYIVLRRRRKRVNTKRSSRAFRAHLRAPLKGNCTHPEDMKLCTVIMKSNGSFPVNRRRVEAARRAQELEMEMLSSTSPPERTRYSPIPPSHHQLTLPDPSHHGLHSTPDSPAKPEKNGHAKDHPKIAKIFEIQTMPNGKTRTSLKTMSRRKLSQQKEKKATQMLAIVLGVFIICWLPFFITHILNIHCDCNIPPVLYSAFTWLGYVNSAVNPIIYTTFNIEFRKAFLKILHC
Procedure, shortened: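 HEK293 cells stably expressing human DRD2, pre-treated with PDE inhibitor Ro20-1724 (0.1 mM final) and compound 10 min at room temperature, then stimulated with NKH477 (200nM […]) for 30 min. cAMP read by HTRF (665/620 nm).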

[17] = target: D(2) dopamine receptor (Homo sapiens) (UniProt P14416); test: Dopamine D2 receptor (DRD2) small molecule antagonists, cell-based qHTS assay (AID 1963595; active means well fitted inhibition curve with a large enough effect in the signal ratio in the repeat runs, with a control signal flat; the % refers to the signal ratio)
Procedure, shortened: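 HTRF cAMP read-out at 665 and 620 nm emission (340 nm excitation). Antagonist mode: compounds were tested against 12 nM quinpirole in DRD2-HEK293 cells, with 200 nM NKH477 raising cAMP and 0.1 mM Ro20-1724 blocking its breakdown.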

[18] = target: Beta-2 adrenergic receptor (Homo sapiens) (UniProt P07550); test: Adrenergic beta2 receptor (ADRB2) small molecule agonists, cell-based qHTS assay (AID 1963593);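 further: CHO cells stably overexpressing human ADRB2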
Procedure, shortened: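 CHO cells stably over-expressing ADRB2 were plated overnight at 37C, then dosed with compounds plus a stimulation mix containing 100uM IBMX and 25uM Ro-20-1724 for 0.5hr at room temperature. cAMP was measured by HTRF competition, 1hr.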
On the % scale 0 is the no-effect control and ±100 the full control effect.

CC(=O)c1ccc([N+](=O)[O-])cc1
inactive: Potency [1] | Potency [2] | Potency [3] | Potency [4] | Potency [5] | Potency [6] | Potency [7] | Potency [8] | Potency [9] | Potency [10] | Potency [11] | Potency [12] | Potency [13] | Potency [14] | Potency [15] | Potency [16] | Potency [17]

CCCOC(=O)CC
inactive: Potency [1] | Potency [2] | Potency [3] | Potency [4] | Potency [5] | Potency [6] | Potency [7] | Potency [8] | Potency [9] | Potency [10] | Potency [11] | Potency [12] | Potency [13] | Potency [14] | Potency [15] | Potency [16] | Potency [17]

CCCC(=O)OC/C=C(\C)CCC=C(C)C
inactive: Potency [1] | Potency [2] | Potency [3] | Potency [4] | Potency [5] | Potency [6] | Potency [7] | Potency [8] | Potency [9] | Potency [10] | Potency [11] | Potency [12] | Potency [13] | Potency [14] | Potency [15] | Potency [16] | Potency [17]

CC(=O)OCC(=O)[C@@]1(O)[C@H](C)C[C@H]2[C@@H]3CCC4=CC(=O)C=C[C@]4(C)[C@@]3(F)[C@@H](O)C[C@@]21C
inactive: Potency [1] | Potency [2] | Potency [3] | Potency [4] | Potency [5] | Potency [6] | Potency [7] | Potency [8] | Potency [9] | Potency [10] | Potency [11] | Potency [12] | Potency [13] | Potency [14] | Potency [15] | Potency [16] | Potency [17]

Cc1ccc(Br)cc1
inactive: Potency [1] | Potency [2] | Potency [3] | Potency [4] | Potency [5] | Potency [6] | Potency [7] | Potency [8] | Potency [9] | Potency [10] | Potency [11] | Potency [12] | Potency [13] | Potency [14] | Potency [15] | Potency [16] | Potency [17]

CCOC(=O)CC(C)C
inactive: Potency [1] | Potency [2] | Potency [3] | Potency [4] | Potency [5] | Potency [6] | Potency [7] | Potency [8] | Potency [9] | Potency [10] | Potency [11] | Potency [12] | Potency [13] | Potency [14] | Potency [15] | Potency [16] | Potency [17]

c1ccc(-c2ccc(-c3ccccc3)cc2)cc1
inactive: activity change, negative = cytotoxicity [1] 1.35% [at 19 µM] | activity, positive = activation [2] 16.6% [at 19 µM] | activity change [3] 1.83% [at 11.8 µM, active compounds read high] | activation [4] 1.85% [at 15.8 µM] | activation [5] 0.1% [at 11.8 µM] | activity change, negative = cytotoxicity [6] 5.03% [at 13.5 µM] | activity change, negative = cytotoxicity [7] -3.67% [at 13.5 µM] | activity change, negative = cytotoxicity [8] -12.2% [at 13.5 µM] | activity, negative = inhibition [9] -2.25% [at 12.7 µM] | activation [10] 13.6% [at 15.9 µM] | activity, negative = inhibition [11] 9.45% [at 12.6 µM] | activation [12] 0.405% [at 15.8 µM] | activation [13] -0.166% [at 19 µM] | activity change, negative = inhibition [14] -3.34% [at 18.9 µM] | activity change, negative = inhibition [15] 0.791% [at 19 µM] | activation [16] 2.85% [at 19 µM] | activity change, negative = inhibition [17] 0.516% [at 18.9 µM]

CCC(=O)C1CC(C(C)C)CC=C1C (stereo not drawn)
inactive: Potency [1] | Potency [2] | Potency [3] | Potency [4] | Potency [5] | Potency [6] | Potency [7] | Potency [8] | Potency [9] | Potency [10] | Potency [11] | Potency [12] | Potency [13] | Potency [14] | Potency [15] | Potency [16] | Potency [17]

Cc1ccc(C(N)=O)cc1N
inactive: Potency [1] | Potency [2] | Potency [3] | Potency [4] | Potency [5] | Potency [6] | Potency [7] | Potency [8] | Potency [9] | Potency [10] | Potency [11] | Potency [12] | Potency [13] | Potency [14] | Potency [15] | Potency [16] | Potency [17]

CCC/C=C(\C=O)CC
inactive: Potency [1] | Potency [2] | Potency [3] | Potency [4] | Potency [5] | Potency [6] | Potency [7] | Potency [8] | Potency [9] | Potency [10] | Potency [11] | Potency [12] | Potency [13] | Potency [14] | Potency [15] | Potency [16] | Potency [17]

C=C(C)C(=O)OCC
inactive: Potency [1] | Potency [2] | Potency [3] | Potency [4] | Potency [5] | Potency [6] | Potency [7] | Potency [8] | Potency [9] | Potency [10] | Potency [11] | Potency [12] | Potency [13] | Potency [14] | Potency [15] | Potency [16] | Potency [17]

COC(=O)CCS
inactive: Potency [1] | Potency [2] | Potency [3] | Potency [4] | Potency [5] | Potency [6] | Potency [7] | Potency [8] | Potency [9] | Potency [10] | Potency [11] | Potency [12] | Potency [13] | Potency [14] | Potency [15] | Potency [16] | Potency [17]

O=c1c2ccccc2oc2ccccc12
inactive: Potency [1] | Potency [2] | Potency [3] | Potency [4] | Potency [5] | Potency [6] | Potency [7] | Potency [8] | Potency [9] | Potency [10] | Potency [11] | Potency [12] | Potency [13] | Potency [14] | Potency [15] | Potency [18] | Potency [17]

CCC(C)N (stereo not drawn)
inactive: Potency [1] | Potency [2] | Potency [3] | Potency [4] | Potency [5] | Potency [6] | Potency [7] | Potency [8] | Potency [9] | Potency [10] | Potency [11] | Potency [12] | Potency [13] | Potency [14] | Potency [15] | Potency [16] | Potency [17]
